Experimental findings from PubChem BioAssay AID1076 (NMMLSC, 2008) are described below.

The source made the active and inactive calls.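 How the source made its calls: active means cell event count below 40, meaning activity score above 60 where score is 100 minus count; inactive means the rest.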

The nature of this assay: cytotoxicity in LNCaP prostate cells – cell-based, cell event count, single point, cytotoxicity control for prostate differentiation activator project, confirmation (AID 1076).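 Further: counts scatter-gated live cells after medium removal discards detached dead cells.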 The settings on record: LNCaP cell loss, flow cytometry event count, 4 d, stronger effect = lower value. On the technique in general: In flow cytometry, cells or beads pass a laser one at a time.

On to `CCc1ccc(-c2nc(CN3CCC(C(=O)NCc4ccco4)CC3)c(C)o2)cc1`, for which the cell event count runs as follows: (at 100 µM) 25 (inactive); (event count, at 10 µM) 172.
Turning to `CCCCC(=O)NCCc1ccc(S(N)(=O)=O)cc1`, the cell event count runs as follows: (at 100 µM) 238 (inactive); (event count, at 10 µM) 92.5.
Regarding `Nc1ccc(-c2nc3c(Cl)c(N)ccc3[nH]2)cc1`, the cell event count (at 100 µM) is 183 (inactive) and the cell event count (event count, at 10 µM) came out at 206.
Take `O=C(c1ccccc1)c1ccc(N2CCNCC2)cc1`: the cell event count is 135 (inactive) (at 100 µM) and 168 (event count, at 10 µM).
For `CCOC(=O)c1[nH]c(C)c(C(=O)N2CCc3ccccc32)c1C`, in that order: 13 (active) and 67.
For `Cn1c(=O)cc(SCC(=O)NCCCN2CCN(c3ccc(F)cc3)CC2)c2ccccc21`, in that order: 30 (inactive) and 211.
Consider `COc1ccc(N2CCN(CCCNC(=O)CN3CCN(Cc4ccccc4C)C3=O)CC2)cc1`, for which the cell event count (at 100 µM) was 19 (inactive) and the cell event count (event count, at 10 µM) turned out to be 87.5.
Turning to `CCc1ccc(-c2nc(CN3CCC(C(=O)N4CCN(c5ccccn5)CC4)CC3)c(C)o2)cc1`, the cell event count by setting is: (at 100 µM) 10 (inactive); (event count, at 10 µM) 212.
The matching figures for `O=C(NCCCN1CCN(c2cccc(Cl)c2)CC1)c1nc(-c2ccncc2)no1`: 166 (inactive) and 462.
With `CCCCCn1c(=N)n(CC(O)COc2ccccc2OC)c2ccccc21` (stereo unspecified), the cell event count (at 100 µM) is 20 (inactive) and the cell event count (event count, at 10 µM) amounted to 138.
For `CN(C)c1ccc(CNC2CC(C)(C)NC(C)(C)C2)cc1`, the cell event count by setting is: (at 100 µM) 130 (inactive); (event count, at 10 µM) 186.
The matching figures for `O=C(C1CCN(S(=O)(=O)c2cccc3nsnc23)CC1)N1CC=C(c2ccccc2)CC1`: 27 (inactive) and 258.
For `CCN(CC)CCNC(=O)c1cc2c(-c3ccc(Cl)cc3)nn(C)c2s1`, in that order: 25 (active) and 25.
For `COc1ccc(Nc2nc(N3CCCC3)c3ccccc3n2)cc1`, in that order: 50 (inactive) and 180.
Consider `COc1ccc(Nc2nc(N)nc(CN3CCC(Cc4ccccc4)CC3)n2)cc1`, for which the cell event count (at 100 µM) was 6 (active) and the cell event count (event count, at 10 µM) turned out to be 7.5.
The matching figures for `Cc1ccccc1-c1nc(CN2CCC(C(=O)O)CC2)c(C)o1`: 217 (inactive) and 207.
For the compound `CCN(CC)CCCNC(=O)c1cc2c(-c3ccc(Cl)cc3)nn(C)c2s1`, the cell event count (at 100 µM) is 13 (active) and the cell event count (event count, at 10 µM) turned out to be 71.5.
`CCCCOC(=O)CSc1nc2c(cc1C#N)C(=O)CC(C)(C)C2`: the cell event count (at 100 µM) was 203 (inactive) and the cell event count (event count, at 10 µM) came out at 194.
With `CCN(CC)CC(=O)Nc1ccc(-c2nc3cc(NC(=O)CN(CC)CC)ccc3o2)cc1`, the cell event count (at 100 µM) was 1 (inactive) and the cell event count (event count, at 10 µM) was 140.
As to `O=C(Nc1c(C(=O)N2CCOCC2)cnn1-c1ccccc1)c1ccco1`, the cell event count was 201 (inactive) (at 100 µM) and 124 (event count, at 10 µM).
The matching figures for `CCN1CCN(c2cc(C)c3cc(NC(=O)c4ccc(Br)o4)ccc3n2)CC1`: 36 (inactive) and 233.
The matching figures for `COc1ccc2nc(NC(=O)C(NS(=O)(=O)c3cccs3)C(C)C)sc2c1` (stereo unspecified): 67 (inactive) and 253.
For `Cc1oc(-c2ccccc2F)nc1CN1CCC(C(=O)NCc2ccco2)CC1`, in that order: 330 (inactive) and 278.
Take `CCCNC(=O)C1CN(S(=O)(=O)c2ccccc2)CCN1S(=O)(=O)c1ccccc1` (stereo unspecified): the cell event count (at 100 µM) was 120 (inactive) and the cell event count (event count, at 10 µM) turned out to be 67.
For `COc1ccc(Cc2n[nH]c(=O)c3ccccc23)cc1OC`, in that order: 207 (inactive) and 111.
The matching figures for `C=CCn1c(=N)n(CC(O)COc2ccc(OC)cc2)c2ccccc21` (stereo unspecified): 37 (inactive) and 126.
Turning to `CCn1c(SCC(=O)Nc2ccccc2F)nc2c(c1=O)SC(C)C2` (stereo unspecified), the cell event count is 75 (inactive) (at 100 µM) and 70.5 (event count, at 10 µM).
The matching figures for `O=c1cc(-c2ccccc2)[nH]c2ccccc12`: 9 (active) and 76.
The matching figures for `Cc1cc(NC(=O)c2noc3c2CCc2ccccc2-3)n(-c2ccccc2)n1`: 146 (inactive) and 367.
For `Cn1c(C(=O)NCCCN2CCN(c3ccccc3F)CC2)cc2c(=O)[nH]c3ccccc3c21`, in that order: 3 (inactive) and 93.
`Cn1c(C(=O)NCCN2CCN(c3ccccc3F)CC2)cc2c(=O)n(C)c3ccccc3c21`: the cell event count is, setting by setting: (at 100 µM) 2 (inactive); (event count, at 10 µM) 194.
The matching figures for `Cc1oc(-c2ccc(Cl)cc2)nc1CN1CCC(C(=O)NCCCN2CCOCC2)CC1`: 12 (inactive) and 119.
For `CC(=O)c1cccc(NC2c3ccccc3C(=O)N2Cc2ccc3c(c2)OCO3)c1` (stereo unspecified), in that order: 121 (inactive) and 281.
The matching figures for `COC(=O)CN1CCN(C(=O)c2ccc(F)cc2)c2ccccc2C1`: 112 (inactive) and 157.
In the case of `Oc1ccccc1CNc1nc2ccccc2n1CCN1CCCCC1`, the cell event count is, setting by setting: (at 100 µM) 44 (inactive); (event count, at 10 µM) 176.
For `Cc1ccc(Cn2ccc(NC(=O)c3cc(-c4ccc(Br)cc4)on3)n2)cc1`, in that order: 257 (inactive) and 132.
In the case of `CC1=C(n2nnc3ccccc32)C(c2ccccc2)C(C#N)=C(N)O1` (stereo unspecified), the cell event count by setting is: (at 100 µM) 96 (inactive); (event count, at 10 µM) 97.5.
On to `CCN1CCN(CCNC(=O)C2CCN(Cc3nc(-c4ccc(Cl)cc4)oc3C)CC2)CC1`, for which the cell event count reads like this: (at 100 µM) 38 (inactive); (event count, at 10 µM) 378.
